# Experimental data published in PubChem BioAssay (NCATS).
# Inconclusive results are not listed. Where a call stands in place of a potency, no number is given. Calls of active or inactive are those of the source. Unless noted, calls follow the shape of the dose curve; as a rule, active = well fitted curve in the direction sought with a large enough effect; inconclusive = small, poorly fitted or top-dose-only effect, or another doubt; inactive = no such curve, though single readings can be large; an effect the other way counts as inactive or inconclusive.
# Columns and labels:
# [1] = molecular target: Cytochrome P450 2D6 (Homo sapiens) (UniProt P10635); test: Cytochrome P450 family 2 subfamily D member 6 (CYP2D6) small molecule antagonists: luciferase biochemical (cell-free) qHTS assay (AID 1645840; active = well fitted curve in the direction sought with a large enough effect in the repeat runs; an effect the other way counts as inactive or inconclusive; also: nearly all actives have a fitted effect of over 55% in size; also: potency is read from the fitted curve at half-maximal effect)
# Summary of the method: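 P450-Glo luminescent screen: recombinant CYP2D6 enzyme–proluciferin substrate mix preincubated with compound 10 min at room temperature, then NADPH regeneration added for 1 h at room temperature. Detection reagent added for 20 min; luciferin light read as relative luminescence units.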
# [2] = molecular target: Calcium and integrin-binding protein 1 (Homo sapiens) (UniProt Q99828); test: Primary qHTS for Identification of Calcium Integrin Binding Protein 1 (CIB1) Competitor (AID 1508620);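 also: GST tagged CIB1 binding a fluorescein labelled alphaIIb integrin peptide tracer; top concentration of the series differs between compounds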
# Summary of the method: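 Fluorescence polarization competition: CIB1-GST (1 uM final) preincubated with compound 15 min at room temperature, then FITC-labeled alphaIIb peptide (100 nM final) added for another 15 min. Polarization read at Ex 480/Em 540.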
# [3] = Primary qHTS for inhibitors of nuclear receptor binding SET domain protein 2 (NSD2) in an isogenic RCH-ACV NSD2 p.E1099K mutant (9B) (AID 1645876); also: nearly all actives have a fitted effect of over 70% in size; also: potency is read from the fitted curve at half-maximal effect
# [4] = Primary qHTS for inhibitors of nuclear receptor binding SET domain protein 2 (NSD2) in an RCH-ACV wild type WT cells (2C) (AID 1645877); also: nearly all actives have a fitted effect of over 70% in size; also: potency is read from the fitted curve at half-maximal effect
# [5] = Primary qHTS for inhibitors of La Crosse Virus (LACV) - induced cell death in SH-SY5Y cells (AID 1508616);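 also: top concentration of the series differs between compounds; higher means more rescue of cells from virus-induced death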
# Summary of the method: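 Luminescent ATP readout (ATPLite 1step, 5 min room temperature) measured rescue from LACV-induced death after 6 days of infection at 0.01 MOI; normalized to infected DMSO wells and uninfected DMSO wells.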
# [6] = Primary qHTS for small molecule stabilizers of the endoplasmic reticulum resident proteome: Secreted ER Calcium Modulated Protein (SERCaMP) assay (AID 1508630)
# Summary of the method: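 GLuc-SERCaMP-expressing SH-SY5Y cells, pretreated 16 h with compound, are challenged with thapsigargin to empty ER calcium stores; after 4 h, coelenterazine is added directly to the medium and luminescence is imaged.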
# [7] = molecular target: Cytochrome P450 2C9 (Homo sapiens) (UniProt P11712); test: Cytochrome P450 family 2 subfamily C member 9 (CYP2C9) small molecule antagonists: luciferase biochemical (cell-free) qHTS assay (AID 1645842; active = well fitted curve in the direction sought with a large enough effect in the repeat runs; an effect the other way counts as inactive or inconclusive; also: nearly all actives have a fitted effect of over 55% in size; also: potency is read from the fitted curve at half-maximal effect)
# Summary of the method: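 Luminescence, after 20 min with luciferin detection reagent, reflected CYP2C9 turnover during a 1 h NADPH-driven reaction at 37C. Enzyme-substrate mix contained 0.4% bovine serum albumin and was preincubated with compound 10 min at room temperature.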
# [8] = molecular target: N-terminal Xaa-Pro-Lys N-methyltransferase 1 (Homo sapiens) (UniProt Q9BV86); test: Confirmatory qHTS for Inhibitors of N-terminal methyltransferase 1 (NTMT1): MTaseGlo Assay (AID 1645874);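 also: luminescence from SAH made as NTMT1 methylates SPKRIA peptide using SAM; series mostly up to about 100 µM; nearly all actives have a fitted effect of over 65% in size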
# Summary of the method: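 Luminescent MTase-Glo read-out of SAH. 125 nM NTMT1, 100 uM SAM, 1 uM SPKRIA substrate, 30 min RT reaction after 15 min compound preincubation. Normalized to no-enzyme and DMSO controls; Hill fit.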
# [9] = A High-Content qHTS Against Drug Library for the Identification of Small Molecules that Inhibit DYT1 Early Onset Primary Dystonia-Associated Cell Pathology (AID 1645839; calls by dose curve; also: series mostly up to about 46 µM)
# Summary of the method: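 Readout: %pathology, the punctate EGFP-TorsinA distribution from imaging, as the primary channel and cell count as the toxicity counterscreen. HEK293 Flp-In cells expressing delE TorsinA were induced with tetracycline and treated with compound for 48 h.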
# [10] = molecular target: Cytochrome P450 3A4 (Homo sapiens) (UniProt P08684); test: Cytochrome P450 family 3 subfamily A member 4 (CYP3A4) small molecule antagonists: luciferase qHTS assay (AID 1645841; active = well fitted curve in the direction sought with a large enough effect in the repeat runs; an effect the other way counts as inactive or inconclusive; also: nearly all actives have a fitted effect of over 45% in size)
# Summary of the method: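 P450-Glo CYP3A4 enzyme with proluciferin substrate was preincubated with DMSO-dissolved compounds for 10 min at room temperature. NADPH regeneration solution started a 1 h reaction. Detection reagent stopped it, and luminescence was read after 20 min.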
# Sequence of Cytochrome P450 2D6 (Homo sapiens) (P10635 whole entry, looked up): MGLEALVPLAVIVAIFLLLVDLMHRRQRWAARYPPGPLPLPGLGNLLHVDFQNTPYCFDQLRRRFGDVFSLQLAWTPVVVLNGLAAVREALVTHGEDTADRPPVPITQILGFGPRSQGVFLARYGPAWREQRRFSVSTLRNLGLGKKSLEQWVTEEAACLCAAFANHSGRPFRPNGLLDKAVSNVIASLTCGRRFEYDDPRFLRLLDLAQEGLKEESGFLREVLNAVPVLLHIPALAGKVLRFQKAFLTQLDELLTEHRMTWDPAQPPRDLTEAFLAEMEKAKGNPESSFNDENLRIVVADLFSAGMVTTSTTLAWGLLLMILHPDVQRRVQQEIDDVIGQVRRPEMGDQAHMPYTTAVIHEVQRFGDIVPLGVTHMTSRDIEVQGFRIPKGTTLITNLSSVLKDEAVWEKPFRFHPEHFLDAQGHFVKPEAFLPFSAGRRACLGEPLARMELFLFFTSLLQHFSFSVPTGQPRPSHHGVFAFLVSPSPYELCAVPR
# Sequence of Cytochrome P450 2C9 (Homo sapiens) (P11712 whole entry, looked up): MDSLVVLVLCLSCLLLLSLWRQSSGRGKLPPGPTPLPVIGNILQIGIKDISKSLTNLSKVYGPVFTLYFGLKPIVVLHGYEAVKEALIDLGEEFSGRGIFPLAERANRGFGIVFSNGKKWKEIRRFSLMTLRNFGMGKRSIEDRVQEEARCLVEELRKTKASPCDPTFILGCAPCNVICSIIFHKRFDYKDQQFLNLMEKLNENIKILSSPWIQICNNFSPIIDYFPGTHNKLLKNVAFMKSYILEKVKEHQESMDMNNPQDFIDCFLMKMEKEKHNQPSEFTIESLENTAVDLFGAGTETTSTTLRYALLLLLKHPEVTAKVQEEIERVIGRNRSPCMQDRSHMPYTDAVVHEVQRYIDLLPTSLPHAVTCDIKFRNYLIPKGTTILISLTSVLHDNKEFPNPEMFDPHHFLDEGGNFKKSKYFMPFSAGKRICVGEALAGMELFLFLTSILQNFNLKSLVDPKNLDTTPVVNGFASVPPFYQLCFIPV
# Sequence of Calcium and integrin-binding protein 1 (Homo sapiens) (Q99828 whole entry, looked up): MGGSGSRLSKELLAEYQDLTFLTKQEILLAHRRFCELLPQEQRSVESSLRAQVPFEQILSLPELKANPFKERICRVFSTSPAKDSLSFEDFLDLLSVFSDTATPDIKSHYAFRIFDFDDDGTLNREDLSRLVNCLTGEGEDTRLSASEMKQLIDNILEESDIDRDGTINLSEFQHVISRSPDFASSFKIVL
# Sequence of Cytochrome P450 3A4 (Homo sapiens) (P08684 whole entry, looked up): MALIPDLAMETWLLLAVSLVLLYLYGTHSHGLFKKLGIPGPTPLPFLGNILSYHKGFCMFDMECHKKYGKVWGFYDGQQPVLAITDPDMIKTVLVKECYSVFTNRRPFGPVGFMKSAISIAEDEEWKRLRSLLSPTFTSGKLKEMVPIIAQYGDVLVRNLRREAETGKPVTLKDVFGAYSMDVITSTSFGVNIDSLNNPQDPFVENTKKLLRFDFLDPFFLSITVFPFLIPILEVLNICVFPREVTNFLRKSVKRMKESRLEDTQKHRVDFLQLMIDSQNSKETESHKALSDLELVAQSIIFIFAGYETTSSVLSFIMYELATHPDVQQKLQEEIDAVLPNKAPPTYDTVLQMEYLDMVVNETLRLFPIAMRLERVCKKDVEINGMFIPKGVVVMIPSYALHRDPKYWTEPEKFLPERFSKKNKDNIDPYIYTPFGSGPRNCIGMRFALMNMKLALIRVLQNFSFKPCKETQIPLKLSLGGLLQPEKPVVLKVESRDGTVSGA
# Sequence of N-terminal Xaa-Pro-Lys N-methyltransferase 1 (Homo sapiens) (Q9BV86 whole entry, looked up): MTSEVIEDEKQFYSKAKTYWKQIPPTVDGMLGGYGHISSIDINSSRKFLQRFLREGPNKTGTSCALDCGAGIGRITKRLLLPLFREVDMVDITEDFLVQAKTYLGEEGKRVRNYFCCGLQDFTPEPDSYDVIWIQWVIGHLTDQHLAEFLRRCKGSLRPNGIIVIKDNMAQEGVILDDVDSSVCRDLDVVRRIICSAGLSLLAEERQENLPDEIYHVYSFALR
structure (smiles),measurement,setting,value
CC(C)=CCC/C(C)=C/CC/C(C)=C/CC/C=C(\C)CC/C=C(\C)CCC=C(C)C,Potency,[1],inactive
CC(=O)Nc1ccc(NC(=S)NC(=O)c2ccc(C(C)(C)C)cc2)cc1,Potency,[2],inactive
same,Potency,[3],1.83 µM (active)
same,Potency,[4],3.25 µM (active)
CN(C)c1ccc(C(=C2C=CC(=[N+](C)C)C=C2)c2c(O)c(S(=O)(=O)[O-])cc3cc(S(=O)(=O)O)ccc23)cc1,Potency,[1],15.1 µM (active)
Nc1ccc(N=Nc2ccccc2)c(N)n1,outcome,[5],inactive
same,outcome,[6],inactive
same,Potency,[1],17.4 µM (active)
same,Potency,[7],13.8 µM (active)
C[C@]12CC[C@@H]3c4ccc(OC(=O)c5ccccc5)cc4CC[C@H]3[C@@H]1CC[C@@H]2O,Potency,[2],inactive
same,Potency,[1],inactive
same,Potency,[4],inactive
O=C1CCC(c2ccccc2)(C2CCN(Cc3ccccc3)CC2)C(=O)N1 (centres undefined),outcome,[6],inactive
CCN(CC)CCOCCOC(=O)C(CC)(CC)c1ccccc1,Potency,[2],inactive
same,Potency,[1],3.01 µM (active)
COc1cc(C)c(/C=C/C(C)=C/C=C/C(C)=C/C(=O)O)c(C)c1C,outcome,[6],inactive
same,outcome,[8],inactive
same,Potency,[4],18.6 µM (active)
N[C@H](CC(=O)O)C(=O)O,outcome,[6],inactive
CN(C)CCCSc1ccccc1NC(=O)/C=C/c1ccccc1,outcome,[5],inactive
same,Potency,[2],inactive
same,outcome,[6],inactive
same,outcome,[9],inactive
same,Potency,[1],0.347 µM (active)
same,Potency,[7],inactive
same,Potency,[3],inactive
same,Potency,[4],inactive
CC/C=C\C/C=C\C/C=C\C/C=C\C/C=C\C/C=C\CCC(=O)O,outcome,[6],inactive
NC(=O)c1ccc[n+]([C@@H]2O[C@H](COP(=O)([O-])OP(=O)(O)OC[C@H]3O[C@@H](n4cnc5c(N)ncnc54)[C@H](O)[C@@H]3O)[C@@H](O)[C@H]2O)c1,outcome,[6],inactive
CC(C)(C)c1ccc(CN2CCN(C(c3ccccc3)c3ccc(Cl)cc3)CC2)cc1 (centres undefined),Potency,[2],inactive
same,Potency,[1],inactive
same,Potency,[7],inactive
same,Potency,[4],inactive
CCOC(=O)C1=C(COCCN)NC(C)=C(C(=O)OC)C1c1ccccc1Cl (centres undefined),Potency,[1],16.9 µM (active)
same,Potency,[7],2.68 µM (active)
CC1(O)CCC(C(C)(C)O)CC1 (centres undefined),Potency,[1],inactive
same,Potency,[7],inactive
c1ccc2ccccc2c1,Potency,[1],inactive
same,Potency,[7],inactive
Cc1ncc(C[n+]2csc(CCO)c2C)c(N)n1,Potency,[1],inactive
same,outcome,[10],inactive
same,Potency,[7],inactive
CC[C@H]1OC(=O)C[C@@H](O)[C@H](C)[C@@H](O[C@@H]2O[C@H](C)[C@@H](O[C@H]3C[C@@](C)(O)[C@@H](O)[C@H](C)O3)[C@H](N(C)C)[C@H]2O)[C@@H](CC=O)C[C@@H](C)C(=O)/C=C/C(C)=C/[C@@H]1CO[C@@H]1O[C@H](C)[C@@H](O)[C@@H](OC)[C@H]1OC,Potency,[1],inactive
same,Potency,[7],inactive
